# Only some compounds are listed: those with a hit (about 8% of all), similar ones and a draw of the others.
# Lassa entry inh: Lassa virus entry inhibition | actives 1.2% (n = 300,000) | Potency, µM (top dose mostly 37.9 µM), hits mostly inhibitors | AID 540256 | Lassa virus pseudotype entry inhibition, cell reporter; calls by dose curve; tested in HEK293 cells; further: nearly all actives have a fitted effect of over 50% in size
# FMDV antiviral: antivirals against foot and mouth disease virus; FMDV antiviral cell-based qHTS; Potency, µM (titrated, usually from 57.9 µM), hits mostly inhibitors; actives 1.2% (n = 410,000); AID 1159524; calls by dose curve; tested in HEK293T cells; further: read-out not given here; nearly all actives have a fitted effect of over 45% in size
# SARS PLP yeast: SARS-CoV PLP inhibition in yeast | AID 485353 | Potency, µM (doses to about 32.9 µM), actives largely listed as activators | actives 0.19% (n = 330,000) | S. cerevisiae expressing SARS-CoV PLpro, growth rescue; calls by dose curve; further: nearly all actives have a fitted effect of over 55% in size
# MARV entry inh: blocks Marburg virus binding to or entry into cells; Marburg virus pseudotyped entry inhibition, cell reporter; Potency, µM (series often up to 37.8 µM), hits mostly inhibitors; actives 1.8% (n = 300,000); calls by dose curve; tested in HEK293 cells
# HCV inhibitor: blocks hepatitis C virus; Potency, µM (series often up to 41.8 µM), actives largely listed as inhibitors; Huh7.5.1 HCVcc-Cre infection, luciferase reporter, 44 h; actives 3.4% (n = 340,000); active means well fitted inhibition curve with a large enough effect; inconclusive means small, poorly fitted or top-dose-only effect, or another doubt; inactive means no such curve, though single readings can be large or run the other way
#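 Whole-lifecycle infectious HCVcc-Cre system; cells 1,000/well, compound then virus (~0.5 moi) added 4 h after plating, 44 h culture. Luciferase read 15 sec following 15 min substrate incubation, room temp.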
# HCMV inh: blocks human cytomegalovirus replication; actives 4.5% (n = 410,000); HFF cells, HCMV-luciferase reporter, 72 h; stronger effect = lower value; AID 1259415; activity change, negative = inhibition, % at 57.5 µM; in the data active means activity change below about -60%; inconclusive means no clear call, values can overlap the other calls; inactive means above about -39%
#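 After 16 h attachment at 37C, HFF cells received test compound and HCMV-luciferase (1 PFU/cell); reporter luminescence read 72 h later, data normalized against buffer-only and known inhibitor Salinomycin.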
# Hits are given with their value; i = inactive; ? = inconclusive; nt = no result shown; ! = a repeat was not active; [ ] = dose if it differs, or a comment.
SMILES,Lassa entry inh,FMDV antiviral,SARS PLP yeast,MARV entry inh,HCV inhibitor,HCMV inh
COc1ccc(-c2cc(C(F)(F)F)nc(SCC(=O)NC(C)c3ccccc3)n2)cc1 (stereo not given),i,i,nt,i,nt,i
CC(C)(C)c1ccc(-n2ncc3c2CCCC3NC(=O)c2csnn2)cc1 (stereo not given),i,i,i,i,i,i
CN(C)c1cc2c(cc1NC(=O)c1ccc(F)cc1)n(C)c(=O)n2C,i,i,nt,i,nt,i
O=C(NC1CCCCCC1)C1CCN(c2nc3ccccc3o2)CC1,nt,?,i,i,i,-74.1
Cc1ccc(Cl)cc1NC(=O)Cn1c(=O)oc2cc(S(=O)(=O)N3CCCCCC3)ccc21,i,i,nt,nt,nt,i
CCOc1ccc(NC(=O)CSc2nnc3scc(-c4ccccc4)n23)cc1,i,i,nt,i,nt,i
CCOc1ccc(NC(=O)c2cnccn2)cc1,?,i,i,?,i,i
COC(=O)Cc1[nH]nc2c1C(c1cc(OC)c(OC)c(OC)c1)C(C#N)=C(N)O2 (stereo not given),nt,i,i,nt,i,i
O=C(O)c1cccc(N/N=C/c2ccc(OC(F)(F)F)cc2)c1,?,25µM,i,?,i,i
Fc1ccc([C@H]2CCNCC2COc2ccc3c(c2)OCO3)cc1 (stereo not given in full),nt,i,nt,nt,nt,nt
Cc1cc(NC(=O)CCC(=O)N(c2ccccc2)C2(C(=O)NC3CCCCC3)CCCC2)no1,?,i,i,?,?,-76.5
CCc1cccc(Nc2ncnc3onc(-c4ccc(F)cc4)c23)c1,i,?,nt,nt,nt,i
Cc1ccc(CNC(=O)COc2cc(O)c3c(c2)OC(C)(C)CC3=O)cc1,nt,i,i,nt,?,i
C(=N\Nc1nc2ccccc2[nH]1)/c1cccc2nccnc12,?,i,i,?,?,i
Fc1ccc(Nc2ccnc(Nc3ccc(F)cc3)n2)cc1,i,i,i,i,?,i
O=C(c1ccc2c(c1)OCO2)N1C[C@@H]2[C@H](c3ccccc31)[C@H](CO)N2CC1CCCC1,nt,nt,nt,nt,nt,i
CSc1ccc(CNc2nnnn2C)cc1,i,i,i,i,i,-80.6
Oc1cccc(C(=S)N2CCCCC2)c1,i,i,i,i,i,?
CC(C)n1c(=S)[nH]c2ccccc2c1=O,i,i,i,i,i,?
CCc1ccc(N2CC(C(=O)N/N=C/c3cc([N+](=O)[O-])ccc3O)CC2=O)cc1 (stereo not given),7.08µM,i,i,i,?,?
CN(Cc1ccc(Cl)cc1)C(=O)c1cc(S(=O)(=O)N2CCOCC2)ccc1N1CCCC1,i,i,i,i,i,i
Cc1cc(NC(=O)CCC(=O)N(Cc2cccs2)C(C(=O)NC2CCCC2)c2ccccc2)no1 (stereo not given),i,?,i,11.2µM,?,i
CN(C)c1cccc(NC(=O)C2Cc3c(-c4ccccc4Oc4ccccc4)ccnc3O2)c1 (stereo not given),nt,i,nt,nt,nt,-83
CN(N=O)c1ccc(C=C2C=Cc3ccccc32)cc1,?,i,nt,i,i,i
Cc1cc(C)n(-c2nc(C)c(C)c(=O)n2CC(=O)Nc2ccc(Cl)c(Cl)c2)n1,i,i,nt,nt,nt,i
SMILES,Lassa entry inh,FMDV antiviral,SARS PLP yeast,MARV entry inh,HCV inhibitor,HCMV inh
CCCN(C(=O)COc1cc(=O)n(CC)c2ccccc12)c1ccc(C(C)C)cc1,i,?,nt,i,nt,-102.1
CCOC(=O)c1c(C)oc2nc(C)nc(NCCCN3CCN(c4cccc(C)c4)C(C)C3)c12 (stereo not given),i,i,nt,nt,nt,i
COc1ccc(OCc2nnc(SCC(=O)N3CCCc4ccccc43)n2-c2ccc(C)cc2)cc1,?,i,i,?,10µM,i
COc1ccc(NC(=O)Cn2c(SCc3cccc(Cl)c3)nc3ccncc32)c(OC)c1OC,i,i,nt,i,nt,i
COc1ccc(Cl)cc1NC(=O)c1cc(S(=O)(=O)N2CCc3ccccc32)cn1C,i,i,nt,nt,nt,i
O=C(NCC(c1ccccc1)c1ccccc1)c1nn(-c2ccccc2Cl)nc1CO,?,?,nt,i,nt,-92
Cc1ccc2c(CNCCc3ccco3)c(C(=O)O)n(Cc3ccc(F)cc3)c2c1,i,i,nt,nt,nt,-109
Cn1c(CNc2ccccn2)c(C#N)c2ccccc21,i,i,i,i,11µM,i
COC(=O)CC1=COC(O)C2C(CO)=CC[C@@H]12 (stereo not given in full),nt,nt,nt,i,nt,nt
Cc1ccc(C)c(N2CCN(c3ncccc3[N+](=O)[O-])CC2)c1,?,i,i,2.51µM,11.2µM,i
Cc1ccc(NC(=S)NCc2ccc3c(c2)OCO3)cc1C,i,i,i,i,i,i
CCCCC(=O)N(CCOC)c1nnc(-c2ccccc2C)s1,i,i,i,?,1.78µM,i
Cc1cc2cc(CN(CC3CCCO3)C(=S)Nc3ccccc3)c(=O)[nH]c2cc1C (stereo not given),7.1µM,i,i,?,?,-82
COc1ccc(CSC2=CS(=O)(=O)c3ccccc3N2)cc1,i,i,i,?,i,-62
O=C(C#Cc1ccccc1)c1ccco1,11.2µM,8.91µM,i,?,?,-99.0
Cc1ccc(CSc2nnc3ccc(-c4ccncc4)nn23)cc1,nt,i,i,nt,i,-60
Cc1ccc(S(=O)(=O)N(C)C)cc1NC(=O)CN1CCN(Cc2ccccc2)CC1,i,i,i,?,i,i
O=C(Cc1ccc(Cl)cc1)Nc1nnc2n1CCS2,i,i,nt,nt,nt,i
COc1ccc(CCC(=O)Nc2cc(Cl)ccc2OC)cc1,?,nt,i,i,?,i
CCN(CC)CCCNc1oc(-c2ccc(OC)cc2)nc1C#N,i,i,nt,nt,nt,i
CCCC(C)NC(=S)NC(=O)c1cc(S(=O)(=O)N2CCOCC2)ccc1C (stereo not given),i,?,i,?,?,-70.3
CCOc1ccc(N(Cc2cc3cc(OC)ccc3[nH]c2=O)C(=O)C2CCCO2)cc1 (stereo not given),i,i,i,i,i,i
C=Cn1cc[n+](CC(=O)c2ccc(C)cc2)c1,i,i,i,?,i,-68
Cc1nn(-c2ccc(F)cc2)c2sc(C(=O)N3CCCCCC3)cc12,i,i,i,i,14µM,i
CCNc1ccc(C(=O)OCC(=O)NCc2ccc(C)cc2)cc1[N+](=O)[O-],i,i,i,i,i,i
O=C1NC(=O)N(Cc2ccco2)C(=O)/C1=C\c1cccn1CCOc1ccc(Cl)cc1,i,35.5µM,i,i,i,i
Cc1ccc(-n2ncc3c(NCc4cccnc4)ncnc32)c(C)c1,?,?,i,?,10µM!,?
COc1ccc2c(c1)c1nc3n(c(=O)c1n2CC(=O)Nc1cc(C)[nH]n1)CCS3,nt,nt,i,nt,nt,-85
COc1ccc(S(=O)(=O)Nc2cccc(-c3ccc(N4CCC(C)CC4)nn3)c2)cc1OC,i,?,nt,nt,nt,i
CCN1CCC(N(Cc2ccc3c(c2)OCO3)C(=O)Nc2cc(Cl)ccc2C(=O)OC)CC1,?,i,nt,nt,nt,-80

# Screening data (PubChem)
